# In article PMC7862700, “An all-to-all approach to the identification of sequence-specific readers for epigenetic DNA modifications on cytosine”:
# Legend:
# Test in all cases: DAPPL (digital affinity profiling via proximity ligation, sequencing); 10 mM Tris-HCl pH 7.5, 50 mM NaCl, 1 mM DTT, 4% glycerol, room temperature, 30 min; GST-TFs on glutathione beads, 16-mer random dsDNA library, 0.1% formaldehyde crosslink after washing; high values mean tight binding
# Conditions in all cases: protein: recombinant; tags: N-terminal GST; dsDNA, one strand shown
# SPDEF = biological target: T1, SPDEF (Homo sapiens, UniProt O95238 1-335)
# T1 sequence: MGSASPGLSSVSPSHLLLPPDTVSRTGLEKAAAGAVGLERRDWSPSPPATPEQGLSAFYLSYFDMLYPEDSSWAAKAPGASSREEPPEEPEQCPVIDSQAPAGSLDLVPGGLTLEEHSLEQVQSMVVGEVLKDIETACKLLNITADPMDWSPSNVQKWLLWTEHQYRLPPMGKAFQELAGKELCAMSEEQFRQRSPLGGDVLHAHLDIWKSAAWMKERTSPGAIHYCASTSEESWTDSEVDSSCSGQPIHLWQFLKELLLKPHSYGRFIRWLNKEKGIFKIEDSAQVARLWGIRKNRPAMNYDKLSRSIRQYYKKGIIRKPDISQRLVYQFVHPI
# Outline: (§1)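 Yeast served to express human transcription factors as GST fusions, which were then captured on glutathione beads and labelled with DNA barcodes. Pooled with a tag-only sample, they were incubated with 200 nmole of a 16-mer random double-stranded DNA library for 30 min at room temperature in Tris/NaCl/DTT/glycerol buffer, washed, crosslinked with 0.1% formaldehyde, ligated by proximity, amplified by PCR and sequenced. Dividing each hexamer's read frequency for a factor by its frequency for the tag-only sample gives the binding signal.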
# ERF = biological target: T2, ERF (Homo sapiens, UniProt P50548 1-548)
# T2 sequence: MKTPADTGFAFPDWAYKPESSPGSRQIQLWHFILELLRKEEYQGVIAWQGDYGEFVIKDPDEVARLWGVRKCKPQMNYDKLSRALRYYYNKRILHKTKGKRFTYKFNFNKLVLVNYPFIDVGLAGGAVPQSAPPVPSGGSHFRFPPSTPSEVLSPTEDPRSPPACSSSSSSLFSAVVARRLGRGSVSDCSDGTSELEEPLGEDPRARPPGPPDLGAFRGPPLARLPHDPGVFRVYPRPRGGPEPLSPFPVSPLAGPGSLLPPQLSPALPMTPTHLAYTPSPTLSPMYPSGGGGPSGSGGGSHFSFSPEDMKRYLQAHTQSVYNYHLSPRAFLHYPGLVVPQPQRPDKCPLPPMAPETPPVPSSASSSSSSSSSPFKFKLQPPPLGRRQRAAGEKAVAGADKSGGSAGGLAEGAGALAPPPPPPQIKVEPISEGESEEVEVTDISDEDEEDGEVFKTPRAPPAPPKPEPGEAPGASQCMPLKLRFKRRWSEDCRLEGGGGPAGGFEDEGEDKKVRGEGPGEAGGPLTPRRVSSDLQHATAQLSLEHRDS
# Outline: as §1
# ETV3L = biological target: T3, ETV3L (Homo sapiens, UniProt Q6ZN32 1-361)
# T3 sequence: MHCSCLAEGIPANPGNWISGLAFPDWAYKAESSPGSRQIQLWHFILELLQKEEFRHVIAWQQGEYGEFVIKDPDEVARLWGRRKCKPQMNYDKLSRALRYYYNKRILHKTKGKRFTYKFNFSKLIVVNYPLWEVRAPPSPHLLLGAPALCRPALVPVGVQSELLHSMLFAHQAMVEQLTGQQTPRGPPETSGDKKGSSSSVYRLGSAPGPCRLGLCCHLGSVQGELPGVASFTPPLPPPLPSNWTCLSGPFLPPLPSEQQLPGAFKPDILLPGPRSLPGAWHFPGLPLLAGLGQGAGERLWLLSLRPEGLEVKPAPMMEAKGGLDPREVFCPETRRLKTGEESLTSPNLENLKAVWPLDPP
# Outline: as §1
# GABPA = biological target: T4, GABPA (Homo sapiens, UniProt Q06546 1-454)
# T4 sequence: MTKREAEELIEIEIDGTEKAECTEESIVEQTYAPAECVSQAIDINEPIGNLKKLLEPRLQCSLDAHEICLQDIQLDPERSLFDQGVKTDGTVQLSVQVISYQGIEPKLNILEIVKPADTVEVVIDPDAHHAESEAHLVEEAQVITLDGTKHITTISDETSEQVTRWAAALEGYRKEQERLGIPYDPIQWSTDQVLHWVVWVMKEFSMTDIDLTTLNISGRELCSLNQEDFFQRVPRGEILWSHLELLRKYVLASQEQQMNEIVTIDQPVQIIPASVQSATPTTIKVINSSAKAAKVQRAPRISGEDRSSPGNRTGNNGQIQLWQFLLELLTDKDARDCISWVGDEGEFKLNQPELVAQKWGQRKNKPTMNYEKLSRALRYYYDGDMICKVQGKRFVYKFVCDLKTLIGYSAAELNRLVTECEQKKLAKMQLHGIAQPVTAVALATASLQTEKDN
# Outline: as §1
# ELF1 = ELF1 (Homo sapiens, UniProt P32519 1-619)
# Outline: as §1
# EHF = biological target: T5, EHF (Homo sapiens, UniProt Q9NZC4 1-300)
# T5 sequence: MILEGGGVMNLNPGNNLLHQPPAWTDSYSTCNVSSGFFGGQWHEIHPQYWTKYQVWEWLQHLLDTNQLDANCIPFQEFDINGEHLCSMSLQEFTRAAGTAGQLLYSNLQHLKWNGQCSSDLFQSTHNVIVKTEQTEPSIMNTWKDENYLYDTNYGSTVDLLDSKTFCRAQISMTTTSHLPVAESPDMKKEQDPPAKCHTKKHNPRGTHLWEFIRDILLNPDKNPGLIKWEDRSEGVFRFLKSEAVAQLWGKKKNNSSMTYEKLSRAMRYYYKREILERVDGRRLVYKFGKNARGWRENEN
# Outline: as §1
# FEV = biological target: T6, FEV (Homo sapiens, UniProt Q99581 1-238)
# T6 sequence: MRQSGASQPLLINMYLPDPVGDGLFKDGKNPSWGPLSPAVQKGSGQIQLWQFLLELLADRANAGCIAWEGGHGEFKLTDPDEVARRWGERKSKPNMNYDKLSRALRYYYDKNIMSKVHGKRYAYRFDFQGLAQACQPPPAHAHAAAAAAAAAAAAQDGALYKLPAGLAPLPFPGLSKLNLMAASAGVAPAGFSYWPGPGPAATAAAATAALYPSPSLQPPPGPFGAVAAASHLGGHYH
# Outline: as §1
# ETS2 = biological target: T7, ETS2 (Homo sapiens, UniProt P15036 1-469)
# T7 sequence: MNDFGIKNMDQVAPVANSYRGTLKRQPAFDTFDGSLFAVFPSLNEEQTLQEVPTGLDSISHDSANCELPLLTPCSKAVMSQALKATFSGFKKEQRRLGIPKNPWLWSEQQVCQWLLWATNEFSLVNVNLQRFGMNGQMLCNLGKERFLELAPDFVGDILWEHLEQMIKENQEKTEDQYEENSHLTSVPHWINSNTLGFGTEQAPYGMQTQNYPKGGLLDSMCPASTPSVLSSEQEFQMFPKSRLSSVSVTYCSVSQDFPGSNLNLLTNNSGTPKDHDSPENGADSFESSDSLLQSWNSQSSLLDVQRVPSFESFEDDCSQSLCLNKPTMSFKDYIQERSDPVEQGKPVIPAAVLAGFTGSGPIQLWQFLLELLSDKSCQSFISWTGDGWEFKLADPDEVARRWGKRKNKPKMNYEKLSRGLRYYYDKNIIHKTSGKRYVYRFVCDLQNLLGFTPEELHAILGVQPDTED
# Outline: as §1
# ETV1 = ETV1 (Homo sapiens, UniProt P50549 1-477)
# Outline: as §1
# SPIB = SPIB (Homo sapiens, UniProt Q01892 1-262)
# Outline: as §1
# ERG = biological target: T8, ERG (Homo sapiens, UniProt P11308 1-479)
# T8 sequence: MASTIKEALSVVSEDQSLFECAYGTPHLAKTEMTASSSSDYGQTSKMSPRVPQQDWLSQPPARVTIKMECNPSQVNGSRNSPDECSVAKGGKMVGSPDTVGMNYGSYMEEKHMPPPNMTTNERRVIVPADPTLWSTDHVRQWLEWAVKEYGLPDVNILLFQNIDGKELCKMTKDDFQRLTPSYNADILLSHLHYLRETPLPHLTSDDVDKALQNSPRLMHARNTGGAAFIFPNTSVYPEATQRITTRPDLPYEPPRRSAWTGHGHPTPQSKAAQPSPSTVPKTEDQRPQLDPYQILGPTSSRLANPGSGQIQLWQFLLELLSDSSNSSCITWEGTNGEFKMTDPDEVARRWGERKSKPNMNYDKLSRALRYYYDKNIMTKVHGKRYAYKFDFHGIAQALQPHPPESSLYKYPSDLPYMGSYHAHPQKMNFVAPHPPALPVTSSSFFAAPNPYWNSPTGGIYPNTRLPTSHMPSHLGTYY
# Outline: as §1
# ETV7 = biological target: T9, ETV7 (Homo sapiens, UniProt Q9Y603 1-341)
# T9 sequence: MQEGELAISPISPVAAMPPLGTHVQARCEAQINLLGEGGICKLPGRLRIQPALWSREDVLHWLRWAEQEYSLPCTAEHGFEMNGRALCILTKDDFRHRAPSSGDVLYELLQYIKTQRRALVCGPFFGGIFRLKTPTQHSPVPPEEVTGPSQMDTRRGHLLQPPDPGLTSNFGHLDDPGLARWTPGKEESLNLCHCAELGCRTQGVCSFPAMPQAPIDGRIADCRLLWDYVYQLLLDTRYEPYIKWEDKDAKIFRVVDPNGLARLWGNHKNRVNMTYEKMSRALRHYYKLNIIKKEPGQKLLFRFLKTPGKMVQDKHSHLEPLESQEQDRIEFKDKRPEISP
# Outline: as §1
# ETV3 = biological target: T10, ETV3 (Homo sapiens, UniProt P41162-2 1-143)
# T10 sequence: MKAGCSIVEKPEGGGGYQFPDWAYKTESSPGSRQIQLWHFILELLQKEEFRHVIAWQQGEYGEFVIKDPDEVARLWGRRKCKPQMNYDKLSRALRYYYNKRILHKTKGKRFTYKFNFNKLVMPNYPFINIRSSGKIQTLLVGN
# Outline: as §1
# ETV6 = ETV6 (Homo sapiens, UniProt P41212 1-452)
# Outline: as §1
# SPIB, sequence (Q01892 whole entry): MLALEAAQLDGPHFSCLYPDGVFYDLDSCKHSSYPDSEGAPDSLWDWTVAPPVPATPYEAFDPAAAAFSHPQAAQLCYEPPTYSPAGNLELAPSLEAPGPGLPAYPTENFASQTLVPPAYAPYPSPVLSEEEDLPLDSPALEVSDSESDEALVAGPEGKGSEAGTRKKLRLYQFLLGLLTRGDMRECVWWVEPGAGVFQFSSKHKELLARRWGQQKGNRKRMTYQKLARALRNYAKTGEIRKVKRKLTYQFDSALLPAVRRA
# ETV6, sequence (P41212 whole entry): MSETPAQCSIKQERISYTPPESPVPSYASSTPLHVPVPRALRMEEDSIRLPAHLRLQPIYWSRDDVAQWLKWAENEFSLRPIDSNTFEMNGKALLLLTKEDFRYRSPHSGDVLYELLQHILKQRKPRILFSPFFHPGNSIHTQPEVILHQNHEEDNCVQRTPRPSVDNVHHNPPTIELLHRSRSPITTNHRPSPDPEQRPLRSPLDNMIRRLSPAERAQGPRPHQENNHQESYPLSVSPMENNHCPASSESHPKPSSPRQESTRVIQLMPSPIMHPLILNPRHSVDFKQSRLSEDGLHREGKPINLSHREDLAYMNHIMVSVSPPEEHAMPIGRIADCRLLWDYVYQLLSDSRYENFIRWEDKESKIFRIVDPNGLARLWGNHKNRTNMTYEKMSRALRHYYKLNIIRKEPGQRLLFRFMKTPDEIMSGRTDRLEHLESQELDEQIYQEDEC
# ELF1, sequence (P32519 whole entry): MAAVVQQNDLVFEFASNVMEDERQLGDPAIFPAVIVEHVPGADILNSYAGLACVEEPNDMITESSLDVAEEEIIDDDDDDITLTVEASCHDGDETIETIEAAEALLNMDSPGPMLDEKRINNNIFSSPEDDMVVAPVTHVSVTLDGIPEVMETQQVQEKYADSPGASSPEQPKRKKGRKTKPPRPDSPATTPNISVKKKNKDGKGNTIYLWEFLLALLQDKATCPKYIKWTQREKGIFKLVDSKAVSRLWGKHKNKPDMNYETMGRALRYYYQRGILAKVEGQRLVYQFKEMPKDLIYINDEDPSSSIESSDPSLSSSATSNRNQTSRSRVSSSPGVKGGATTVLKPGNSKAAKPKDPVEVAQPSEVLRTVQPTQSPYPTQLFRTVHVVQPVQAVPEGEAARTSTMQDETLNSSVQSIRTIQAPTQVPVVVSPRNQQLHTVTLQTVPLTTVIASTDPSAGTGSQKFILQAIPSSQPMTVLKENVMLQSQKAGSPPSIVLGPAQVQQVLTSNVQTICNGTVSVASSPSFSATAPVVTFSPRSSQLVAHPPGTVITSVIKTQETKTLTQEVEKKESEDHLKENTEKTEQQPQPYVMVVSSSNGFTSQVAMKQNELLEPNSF
# ETV1, sequence (P50549 whole entry): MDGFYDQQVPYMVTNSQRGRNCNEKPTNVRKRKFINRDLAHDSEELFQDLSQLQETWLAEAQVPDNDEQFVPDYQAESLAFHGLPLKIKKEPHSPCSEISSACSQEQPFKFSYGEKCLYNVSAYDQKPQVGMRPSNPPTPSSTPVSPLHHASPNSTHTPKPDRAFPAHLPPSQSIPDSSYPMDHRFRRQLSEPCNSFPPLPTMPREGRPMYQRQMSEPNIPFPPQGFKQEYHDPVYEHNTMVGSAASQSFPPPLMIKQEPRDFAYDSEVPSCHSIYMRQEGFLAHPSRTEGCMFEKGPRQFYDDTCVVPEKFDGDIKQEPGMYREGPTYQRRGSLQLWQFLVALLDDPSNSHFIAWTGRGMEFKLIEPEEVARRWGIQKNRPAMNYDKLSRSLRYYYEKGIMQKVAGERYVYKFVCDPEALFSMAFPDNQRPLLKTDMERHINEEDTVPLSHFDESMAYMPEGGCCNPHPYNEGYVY
sequence,measurement,setting,value
CCGGGC,binding signal,SPDEF,"1.05 fold enrichment (6-mer frequency, TF over GST control)"
AGCACC,binding signal,ERF,"1.03 fold enrichment (6-mer frequency, TF over GST control)"
same,binding signal,ETV3L,"1.04 fold enrichment (6-mer frequency, TF over GST control)"
GGCCAC,binding signal,GABPA,"1.02 fold enrichment (6-mer frequency, TF over GST control)"
same,binding signal,ELF1,"1.03 fold enrichment (6-mer frequency, TF over GST control)"
same,binding signal,EHF,"1.03 fold enrichment (6-mer frequency, TF over GST control)"
same,binding signal,FEV,"1.05 fold enrichment (6-mer frequency, TF over GST control)"
same,binding signal,ETS2,"1 fold enrichment (6-mer frequency, TF over GST control)"
CGCGGT,binding signal,ETV1,"1.03 fold enrichment (6-mer frequency, TF over GST control)"
ATAGAG,binding signal,ERF,"1.01 fold enrichment (6-mer frequency, TF over GST control)"
GGTTGC,binding signal,SPIB,"1 fold enrichment (6-mer frequency, TF over GST control)"
same,binding signal,ETV3L,"1.01 fold enrichment (6-mer frequency, TF over GST control)"
GACACC,binding signal,ETV3L,"1.01 fold enrichment (6-mer frequency, TF over GST control)"
GAACAG,binding signal,ERG,"1.02 fold enrichment (6-mer frequency, TF over GST control)"
same,binding signal,EHF,"1.03 fold enrichment (6-mer frequency, TF over GST control)"
same,binding signal,SPIB,"1.03 fold enrichment (6-mer frequency, TF over GST control)"
same,binding signal,ETV7,"1 fold enrichment (6-mer frequency, TF over GST control)"
same,binding signal,ETV3,"1.05 fold enrichment (6-mer frequency, TF over GST control)"
CGGAAT,binding signal,SPDEF,"1 fold enrichment (6-mer frequency, TF over GST control)"
same,binding signal,ETV3,"1.02 fold enrichment (6-mer frequency, TF over GST control)"
same,binding signal,ETV6,"1.01 fold enrichment (6-mer frequency, TF over GST control)"
GGGAAG,binding signal,ETV6,"1.04 fold enrichment (6-mer frequency, TF over GST control)"
